Data on eleven compounds can be found in PubChem BioAssay.

Activity calls are given as the source filed them.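 Rule for the calls: active = normalized viability below 100% at a tested concentration; inactive = the rest.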

A word on the viability: it is a read-out of living cells in per cent, often relative to untreated cells.

The experiment is described as follows: ovarian cancer cell viability with rucaparib, profiling panel, oncology-focused library, rucaparib conditional (AID 1508598). The following applies: patient-derived ovarian cancer cells, CellTiter-Glo viability, 144 h; at 5 µM; OCI-P5x cells; without rucaparib; active compounds read low.
As for `CC1(C)CNc2cc(NC(=O)c3cccnc3NCc3ccncc3)ccc21`, the viability was 94.6% (active).

As to `O=C(Nc1ccccc1-c1cn2c(CN3CCNCC3)csc2n1)c1cnc2ccccc2n1`, the viability is 0.751% (active).

Regarding `Cc1cnc(NC(=O)Nc2cc(Br)c(C)cc2OC[C@@H]2CNCCO2)cn1`, the viability was 7.42% (active).

Consider `N#Cc1c(NC(=O)c2cccc3ccccc23)sc2c1CCCC2`, for which the viability was 18.2% (active).

As for `COc1ccc(-c2ccc3c(N4CCOC[C@@H]4C)nc(N4CCOC[C@@H]4C)nc3n2)cc1CO`, the viability was 20.8% (active).

Turning to `Nc1nc(Nc2ccc(S(N)(=O)=O)cc2)nn1C(=O)c1c(F)cccc1F`, the viability was 13.1% (active).

In the case of `Cc1ccc(F)c(NC(=O)Nc2ccc(-c3cccc4[nH]nc(N)c34)cc2)c1`, the viability was 35.5% (active).

With `COc1ccc(-c2ccc3c(N4CCOCC4)nc(N4C[C@@H](C)O[C@@H](C)C4)nc3n2)cc1CO`, the viability is 99.4% (active).

Turning to `N#CCNC(=O)c1ccc(-c2ccnc(Nc3ccc(N4CCOCC4)cc3)n2)cc1`, the viability is 49% (active).

On to `COC(=O)c1ccc2c(C(=Nc3ccc(N(C)C(=O)CN4CCN(C)CC4)cc3)c3ccccc3)c(O)[nH]c2c1`, for which the viability was 59.1% (active).

As for `COc1cc2nccc(Oc3ccc(NC(=O)Nc4cc(C)on4)c(Cl)c3)c2cc1OC`, the viability was 82.8% (active).
